# Source: the supplement of paper PMC6555819
# Assays:
# Assay in all cases: PBM binding z-score (relative to random genomic background probes); higher = stronger binding; sequences stand for … in GC…GCGATTGACAGCGTAGAATGAAGG
# [1] = tested on: RARb homodimer (NR concentration 270 nM)
# In short: (§1)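 On custom Agilent 4×180K arrays, double-stranded probes with 34-nt variable regions carried direct-repeat seeds, single-nucleotide variants, half-site ablations or random human genomic background. Ligand-free nuclear receptor dimers were applied for 1 h, and binding was read with antibodies against each partner (one per run). Binding z-scores come from regression-normalized fluorescence, with the random background probes as reference.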
# [2] = tested on: RARg:RXRa (NR concentration 270 nM, RXRa partner concentration 90 nM)
# In short: as §1
# [3] = tested on: RARg homodimer (NR concentration 270 nM)
# In short: as §1
# [4] = tested on: RXRa DBDmut IVT, anti-RXR (DBD mutation: RXRa K156A/R161A, NR concentration 90 nM)
# In short: as §1
# [5] = tested on: RXRa homodimer (NR concentration 180 nM)
# In short: as §1
# [6] = tested on: THRa:RXRa (NR concentration 90 nM, RXRa partner concentration 90 nM)
# In short: as §1
# [7] = tested on: THRa homodimer (NR concentration 90 nM)
# In short: as §1
# [8] = tested on: VDR homodimer (NR concentration 270 nM)
# In short: as §1
Sequence,PBM binding z-score [1],PBM binding z-score [2],PBM binding z-score [3],PBM binding z-score [4],PBM binding z-score [5],PBM binding z-score [6],PBM binding z-score [7],PBM binding z-score [8]
TCAGACAGGTGAAGGTAATTCAGGTACGCAGTCG,0.916,0.717,0.626,1.5,1.08,1.81,0.574,0.38
AGAACGAGGGCACGCTGAGTTGATAGCGGAGTAG,1.17,1.85,2.56,1.97,1.26,1.86,0.248,2.34
ACTATTAGTTGACGTAGGGCAACCGATACGACGC,0.993,0.445,0.82,0.582,0.328,0.925,-0.0539,0.159
AGAACGAGGGCAATGTGTTGATAGCACGGGTGGC,1.23,1.16,1.44,1.74,0.945,0.861,-0.000904,0.944
TAGCCTAGGTGATTCAGGGGCCAGTATAGAAAGC,0.919,0.914,0.0636,-0.561,-0.089,0.651,-0.0483,-0.15
GCGACTGGGTCAAAGCAGGTTACCATAAGGTTGG,2.76,3.65,3.32,0.713,3.11,4.65,0.279,0.45
TCATATAGGTAAATGCTAGGTGAAAGTACGATCT,0.7,0.683,0.548,1.67,1.26,1.6,0.701,0.431
ACATGTAGGTTAAGGGTCATTCAGGTTGGTTCGC,3.49,4.68,3.24,2.73,5.95,3.42,2.01,4.91
TGAATGAGGTTACAAGATCAGGGAACGTTGCAAA,0.458,1.79,1.52,0.127,2.26,2.2,0.329,0.106
TCATATAGGTAAACAGGAGAAAGTCCGTAAGTTA,-0.0173,0.0941,0.0897,1.4,0.771,0.0424,-0.0606,0.309
TCAGACAGGTGAAGTTAACTCAGGTACGCAGTCG,0.596,0.588,0.629,1.33,0.838,1.55,0.285,0.404
GATACAGGTTCAGCTAGAGGCCAGAGTATGGAAA,1.13,4.48,1.11,3.05,1.33,1.16,-0.412,2.29
CTTTACGGGTCACTCCAGGTTATAGCATCGGAGT,3.36,4.62,4.65,2.29,4.54,5.08,0.775,1.88
CCTGACGGGTCACTGACAGGTTATAGCATTTGGA,2.98,5.4,4.25,1.04,4.25,2.44,0.0984,0.76
ATCTCTAGGTAAAAGTTGAGTGAATCCCGAGGAT,0.0614,0.517,0.653,0.044,0.435,0.387,0.0583,-0.06
TCATACAGGTAAAGGTGAAAGTCGAACGATATGA,1.73,1.78,1.69,1.17,2.23,1.46,0.0499,0.141
AGTCAAAGTTCATCTAGGTAACGTCAGATATGCT,3.92,5.76,6.22,4.83,4.45,3.18,0.387,5.66
GCGACTGGGGCATCAGAAGGTTACCATAACTTAA,1.73,1.74,1.06,0.112,0.743,1.24,-0.47,-0.299

Sequence,PBM binding z-score [1],PBM binding z-score [2],PBM binding z-score [3],PBM binding z-score [4],PBM binding z-score [5],PBM binding z-score [6],PBM binding z-score [7],PBM binding z-score [8]
CGAACGAGGGCATGAGTTCATAGCAAATGCCGAT,2.53,3.42,2.88,3.85,3.03,2.73,0.469,6.18
TCATATAGGTAATACAGGTGAAAGTCGGCATCTA,0.693,0.799,0.796,1.54,1.44,1.1,0.471,-0.0243
TTACCAAGGTGAGCTGAGGTCGTTGAGCCAACTC,1.75,1.39,0.933,-0.158,1.48,4.77,2.04,1.96
ACTATTAGTTGACTTAGGGGAACCGATACGACGC,0.325,0.568,0.663,1.15,0.583,1.11,0.616,0.357
TAGCCTAGGTCAGATCGGCCCAGTATACGCTATA,1.84,2.5,3.35,-0.434,1.35,1.98,-0.12,-0.474
TCGCCTAGGTCATTGGGCCAGTATAGTACGCATC,2.87,3.95,3.88,2.13,2.69,2.68,0.959,1.57
TCCAGTAGGTTACCAATGGGGCATTCAGCTTTCT,0.751,1.45,0.608,0.663,0.815,0.145,-0.653,-0.528
CCTTACGGGTCACGAGGTTATAGCGCGACGAGCG,3.63,5.98,5.29,1.62,6.87,3.59,1.07,1.9
CCTTACGGGTCAAGGTTAGAGCACGGGTGGTACG,3.19,4.77,4.65,-0.0809,4.97,2.94,0.656,1.05
CGACCAAGGTCAAGGTCAGTGAAAGAGACTCGAA,4.91,6.66,7.49,3.4,6.54,4.31,2.79,2.52
TAGCCTAGGTCATTCAGGGGCCATTATAGAAAGC,3.54,6.28,4.48,2.04,3.12,3.69,1.13,1.96
CGAACTAGGTCATTGACCGGACAGTGAATAGTAA,2.74,4.42,4.59,2.25,2.82,2.57,0.878,1.18
TCTTGTAGATCAAGCAGGTTCAGAAAGCCTGAGT,-0.055,-0.213,-0.414,0.872,0.0665,0.613,-0.659,2.13
CGACCAAGGTCAGAGAGGTCAGTGAATGCCGAGT,5.37,6.34,7.04,3.34,5.82,4.15,2.11,5.63
CGGCCAAGGTCAGAGAGGTCAGTGAATGCCGAGT,5.45,6.22,7.62,3.44,6.21,4.17,2.42,5.9
TTACCAAGGTGAAAGCTCGTTGATGCACGCCTTG,0.13,0.342,0.28,-0.23,0.617,1.38,0.107,-0.644
TGAATGAGGTTAAAGATCAGCGAACGTGGCGTCG,0.498,2.34,1.26,1.56,3.59,2.39,0.17,0.749
